Bioassay records: PubChem BioAssay, Broad Institute
Compounds with a hit are over-represented: about 3% of the library has one in this group of screens.
Wnt bcat act = Wnt/beta-catenin pathway activators, primary screen, cell-based, plate reader, single point | Wnt/beta-catenin reporter cell assay, activator | activation, % at 9.35 µM | hit rate 1.2% among 300,000; in the data active = activation above about 30%, passing the limit was not always enough; inconclusive = no clear call, values can overlap the other calls
esBAF inh = Bmi1 luciferase reporter increase in mESCs, primary screen, esBAF inhibitor project, mouse ES cells, Bmi1 luciferase knock-in, single point. AID 602393, 2012. reporter increase, % at 12.5 µM. hit rate 2% among 350,000. 24 h; 100% = twice the neutral-well signal; in the data active = activation above about 40%; inconclusive = no clear call, values can overlap the other calls;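 note: a rise in the Bmi1 reporter signal indicates esBAF inhibition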
MITF TRPM1 HTS = activators of MITF-driven TRPM1 promoter reporter, primary screen, cell-based, SK-MEL-5, luciferase, single point | SK-MEL-5 TRPM1-promoter luciferase, 24 h; % of positive control, neutral wells = 0 | activation, % at 12.5 µM | hit rate 0.75% among 300,000;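 active = mean activation of at least 80% with every replicate also reaching 80%; inconclusive = mean reaches 80% but some replicate falls short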
C2C12 statin = suppressors of statin myotoxicity in C2C12 myotubes, primary screen, cell-based, single point, plate reader; C2C12 myotubes + simvastatin, ATP luminescence, 48 h; scaled: DMSO 0, geranylgeraniol control 100; rescue of ATP level, % at 7.49 µM; hit rate 0.78% among 330,000;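 active = mean ATP rescue above about 67%, or every replicate alone reaching that limit, limit read from the data, passing the limit was not always enough; inconclusive = no clear call, values can overlap the other calls; inactive = mean under the limit and some replicate under it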;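 note: myotubes were challenged with 10 µM simvastatin during compound exposure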
Large screens that a line does not name were inactive.

COc1ccc(CSc2nnnn2-c2ccccc2)cc1	none (no result: Wnt bcat act)
CCCNC(=O)N1C[C@H]2[C@@H](c3ccccc31)[C@@H](CO)N2C(=O)Nc1ccccc1	none (no result: Wnt bcat act, MITF TRPM1 HTS)
CC(c1ccco1)N(C(=O)COc1ccc(Cl)cc1Cl)c1ccccn1 (stereo unspecified)	MITF TRPM1 HTS 105
N#CCSc1ccc2nc(-c3ccccc3)cn2n1	esBAF inh 51
CCCC#Cc1ccc2c(c1)O[C@H](CN(C)Cc1ccccc1)[C@@H](C)CN([C@H](C)CO)S2(=O)=O	none (no result: Wnt bcat act, MITF TRPM1 HTS)
Nc1ccccc1C#Cc1ccc2[nH]ccc2c1	Wnt bcat act inconclusive, esBAF inh 82
CCC(=O)N1CCc2nc(-c3ccccc3)sc2C1	esBAF inh 46, MITF TRPM1 HTS 84
CO[C@@H]1CN(C)C(=O)c2cc(NS(=O)(=O)c3ccc(C)cc3)ccc2OC[C@H](C)NC[C@H]1C	none (no result: Wnt bcat act, MITF TRPM1 HTS)
Cc1ccnc(NC(=O)c2oc3ccccc3c2C)c1	none
Cc1ccccc1Nc1nc(N)nc(-c2oc3ccccc3c2C)n1	Wnt bcat act 47 (no result: esBAF inh, MITF TRPM1 HTS, C2C12 statin)
CCOC(=O)N/N=C\c1ccccc1OC/C=C/c1ccccc1	Wnt bcat act 42, esBAF inh 46
Cc1ccc(NC(=O)c2ccc(NCc3ccc(F)cc3)nc2)cc1	none
COc1ccc(OCCn2c(=O)sc3ccccc32)cc1	none (no result: esBAF inh, C2C12 statin)
CCc1nnc(NC(=O)Cn2c(=O)oc3ccccc32)s1	C2C12 statin 140
C[C@H](CO)N1C[C@H](C)[C@@H](CN(C)C(=O)C2CC2)Oc2cc(C#C[C@@H](C)O)ccc2S1(=O)=O	none (no result: Wnt bcat act, MITF TRPM1 HTS)
CN1c2ccc(-c3cccc(C#N)c3)cc2[C@H]2[C@H](CCN2C(=O)CC2CC2)[C@H]1CO	none (no result: Wnt bcat act, MITF TRPM1 HTS)
CCc1ccc(-c2cn3c(n2)SCC3)cc1	none
Cc1nnc(SCc2nc3ccccc3s2)n1-c1ccccc1	Wnt bcat act inconclusive, esBAF inh 72
O=C(Nc1ccc2c(c1)OCO2)Nc1ccc(F)cc1F	MITF TRPM1 HTS inconclusive
O=C(Nc1cccc(F)c1)NC1CCCCC1	none (no result: Wnt bcat act)
O=C(CCn1cnc2ccccc21)N/N=C/c1ccccc1O	esBAF inh 52
Cc1ccc(C(=O)Nc2ccc3ncccc3c2)cc1	none
COc1ccccc1-c1noc(CCC(=O)N2CCN(c3cc(C)ccc3C)CC2)n1	none
COC(=O)C1=C(N)OC2=C(C(=O)CC(C)(C)C2)C1c1ccccc1OC (stereo unspecified)	none
C[C@H]1CN([C@@H](C)CO)C(=O)Cc2cc(NS(=O)(=O)c3ccccc3)ccc2O[C@@H]1CN(C)Cc1ccc(Cl)c(Cl)c1	C2C12 statin 103 (no result: Wnt bcat act, MITF TRPM1 HTS)
CC1CCN(C(=O)c2cc3c(=O)n4ccccc4nc3s2)CC1	none
Clc1ccc(/C=N/N2CCCCC2)cc1	Wnt bcat act 33, MITF TRPM1 HTS 94 (no result: esBAF inh, C2C12 statin)
Cc1ccc2oc(=O)n(CCCOc3ccccc3)c2c1	Wnt bcat act 42 (no result: MITF TRPM1 HTS)
CCCNC(=O)N(C)C[C@@H]1Oc2ncc(C3=CCCC3)cc2C(=O)N([C@H](C)CO)C[C@H]1C	none (no result: Wnt bcat act, MITF TRPM1 HTS)
CC(=O)c1cccc(NC(=O)C2CCCN2S(=O)(=O)c2cccs2)c1 (stereo unspecified)	none (no result: MITF TRPM1 HTS)
CC(=O)Oc1ccc2c(=O)c(-c3ccccc3)coc2c1	Wnt bcat act 41 (no result: esBAF inh, C2C12 statin)
O=C(/C=C/c1cccnc1)c1ccc(NC(=O)c2cccc(Br)c2)cc1	none (no result: Wnt bcat act)
CCOC(=O)N1CCN(C(=O)c2cc(COc3c(F)cccc3F)on2)CC1	Wnt bcat act 45, esBAF inh 58
O=C(C[C@@H]1CC[C@@H]2[C@H](COC[C@H](O)CN2C(=O)c2ccc3c(c2)OCO3)O1)NC1Cc2ccccc2C1	none (no result: Wnt bcat act, MITF TRPM1 HTS)
O=C(N/C=C/c1ccccc1)c1ccccc1	Wnt bcat act 41, MITF TRPM1 HTS 109 (no result: esBAF inh, C2C12 statin)
O=C(Nn1c(SCc2cccc([N+](=O)[O-])c2)nc2ccccc2c1=O)c1ccccc1	Wnt bcat act 43 (no result: esBAF inh, C2C12 statin)
CC(C)c1ccc(Nc2nc(Cl)nc(NCCO)n2)cc1	none (no result: MITF TRPM1 HTS)
O=C(c1ccccn1)N1C[C@@H]2[C@H](c3ccccc31)[C@H](CO)N2C(=O)c1ccccn1	none (no result: Wnt bcat act, MITF TRPM1 HTS)
C=CCn1cccc(C(=O)Nc2ccc(C)c(C)c2)c1=O	Wnt bcat act inconclusive, esBAF inh 49
CCOc1ccc(-c2nc(CSc3nnc(N)s3)cs2)cc1OC	esBAF inh 47 (no result: Wnt bcat act)
COc1ccc(CN2CCn3nc(C(=O)NC(C)C)cc3C2=O)cc1	none (no result: esBAF inh, C2C12 statin)
CCS(=O)(=O)N[C@H]1C=C[C@H](CC(=O)NC2Cc3ccccc3C2)O[C@H]1CO	none (no result: Wnt bcat act, MITF TRPM1 HTS)
COc1ccc(/C=C/C(=O)c2ccc[nH]2)c(OC)c1OC	esBAF inh 47 (no result: MITF TRPM1 HTS, C2C12 statin)
S=C1c2ccccc2CN1c1ccccc1	none
O=C(Nc1nc2ccccc2[nH]1)c1ccc(F)cc1	none
CCc1cc(C(=O)Nc2ncccc2O)sc1C	Wnt bcat act 37 (no result: esBAF inh, C2C12 statin)
COCCn1c(C)cc(C(=O)COC(=O)c2cncc(Br)c2)c1C	C2C12 statin 98
Oc1ccccc1-c1cc(-c2ccc(F)cc2)n[nH]1	Wnt bcat act 53
COc1ccc(S(=O)(=O)N2CCOCC2)cc1NC(=O)CSc1ncccn1	C2C12 statin 110 (no result: esBAF inh)
COC(=O)N/N=C\c1ccccc1OC/C=C/c1ccccc1	esBAF inh 49, MITF TRPM1 HTS 98
C[C@@H]1CN([C@H](C)CO)C(=O)c2cccc(NS(=O)(=O)c3cccs3)c2O[C@@H]1CN(C)Cc1ccc(C(=O)O)cc1	none (no result: Wnt bcat act, MITF TRPM1 HTS)
CN1CCN(C2=Cc3ccc(Cl)cc3Sc3ccc(F)cc32)CC1	none (no result: Wnt bcat act, esBAF inh, C2C12 statin)
O=C1CC(c2ccco2)Sc2nc3ccccc3n21 (stereo unspecified)	Wnt bcat act 47
COc1ccc(NC(=O)NC2CCCCCCC2)cc1	esBAF inh 53
Cc1cccnc1NC(=O)Nc1ccc(Cl)cc1	esBAF inh 70.8
COc1ccc(Nc2nnc(-c3ccc(C)cc3)c3ccccc23)cc1C(=O)N1CCCCC1	none
Cc1c(Cl)cccc1NC(=O)c1cccc(OC(F)F)c1	esBAF inh 50
COc1ccc(-c2csc(N(CC3CCCO3)C(=O)c3ccc(C)cc3)n2)cc1 (stereo unspecified)	Wnt bcat act 38 (no result: MITF TRPM1 HTS)
C[C@H](CO)N1C[C@H](C)[C@H](CN(C)Cc2ccncc2)Oc2ccc(NS(C)(=O)=O)cc2CC1=O	none (no result: Wnt bcat act, MITF TRPM1 HTS)
COc1ccc(C2=NNC(=O)C2(C)Br)cc1 (stereo unspecified)	Wnt bcat act 51 (no result: esBAF inh, C2C12 statin)
CCS(=O)(=O)c1ncc(Cl)c(C(=O)Nc2ccc(C)cc2)n1	C2C12 statin 127 (no result: MITF TRPM1 HTS)
O=C(NCCc1ccccc1F)C(=O)Nc1nccs1	Wnt bcat act 36.6
